For six molecules, AC50 and outcome results are on record in PubChem BioAssay (EPA / NIEHS).

In general, AC50 refers to the midpoint of the concentration-response curve, whichever way the signal moves.

Common to all, as to settings: mRNA level, 48 h; actives raise or lower the signal
Read-out in assay [1]: ABC Transporter (ABCC2), ABCC2 (gene 1244)
In words: LTEA_HepaRG_ABCC2: Life Technologies and Expression Analysis (LTEA) Assay for ABC Transporter (ABCC2) using HepaRG (AID 2283464). Summed up: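 Gene expression of ABCC2 was determined by qRT-PCR in HepaRG cells exposed 48 h to chemicals (highest 100 uM, half-log dilutions). Activity was fitted in both directions relative to 0.5% DMSO vehicle.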

Read-out in assay [2]: Broad substrate specificity ATP-binding cassette transporter ABCG2 (Homo sapiens) (UniProt Q9UNQ0)
Put plainly: LTEA_HepaRG_ABCG2: Life Technologies and Expression Analysis (LTEA) Assay for ABC Transporter (ABCG2) using HepaRG (AID 2283465). In a few lines:
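HepaRG, 48 h exposure, 8-pt half-log series from 100 uM, 0.5% DMSO vehicle, duplicates. Readout: ABCG2 transcript by qRT-PCR (Fluidigm array), housekeeping-normalized; bidirectional curve fit relative to DMSO baseline.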

Read-out in assay [3]: Peroxisomal acyl-coenzyme A oxidase 1 (ACOX1) gene, ACOX1 (gene 51)
Put plainly: LTEA_HepaRG_ACOX1: Life Technologies and Expression Analysis (LTEA) Assay for Peroxisomal acyl-coenzyme A oxidase 1 (ACOX1) gene using HepaRG (AID 2283467). Summed up:
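HepaRG, 48 h chemical exposure, 8-pt half-log series from 100 uM top, 0.5% DMSO vehicle, duplicates. Readout: ACOX1 mRNA by Fluidigm qRT-PCR, housekeeping-normalized; bidirectional fit vs DMSO baseline.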

Read-out in assay [4]: Alkaline Phosphatase, Placental (ALPP) gene, ALPP (gene 250)
Put plainly: LTEA_HepaRG_ALPP: Life Technologies and Expression Analysis (LTEA) Assay for Alkaline Phosphatase, Placental (ALPP) gene using HepaRG (AID 2283468). In a few lines:
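Expression of ALPP was quantified by qRT-PCR against three housekeeping genes in human HepaRG cultures treated for 48 h with an eight-point concentration series up to 100 uM. Activity in either direction was fitted relative to 0.5% DMSO.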

Read-out in assay [5]: Bcl-2 (BAD) gene, BAD (gene 572)
Put plainly: LTEA_HepaRG_BAD: Life Technologies and Expression Analysis (LTEA) Assay for Bcl-2 (BAD) gene using HepaRG (AID 2283469). Summed up:
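HepaRG, 48 h exposure, 8-pt half-log curve from 100 uM in 0.5% DMSO, duplicates. Readout: TaqMan qRT-PCR for BAD mRNA, housekeeping-normalised (ACTB/GAPDH/POLR2A); gain or loss fitted against DMSO baseline.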

Read-out in assay [6]: adenosine kinase (ADK) gene, ADK (gene 132)
In words: LTEA_HepaRG_ADK: Life Technologies and Expression Analysis (LTEA) Assay for adenosine kinase (ADK) gene using HepaRG (AID 2283471). In a few lines: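 ADK expression quantified by qRT-PCR, normalised to three housekeeping genes, after 48 h exposure of HepaRG cells to eight concentrations (top 100 uM, half-log steps, duplicate, 0.5% DMSO). Up- or down-regulation fitted relative to vehicle.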

Read-out in assay [7]: BCL2L11 (gene 10018)
In words: LTEA_HepaRG_BCL2L11: Life Technologies and Expression Analysis (LTEA) Assay for Bcl-2 (BCL2L11) gene using HepaRG (AID 2283473). Summed up:
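Cells were plated, cultured 48 h, switched to serum-free induction medium, then dosed in duplicate for 48 h at eight half-log concentrations up to 100 uM. Lysates underwent RNA isolation and TaqMan qRT-PCR; gain or loss versus DMSO was fitted.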

Read-out in assay [8]: Apolipoprotein A-V (APOA5) gene, APOA5 (gene 116519)
Put plainly: LTEA_HepaRG_APOA5: Life Technologies and Expression Analysis (LTEA) Assay for Apolipoprotein A-V (APOA5) gene using HepaRG (AID 2283474). In a few lines: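 Human liver HepaRG cells are treated 48 h with test chemicals (100 uM top, half-log dilutions, 0.5% DMSO). APOA5 mRNA induction or loss is measured by qRT-PCR relative to vehicle.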

Read-out in assay [9]: Apoptosis regulator Bcl-2 (Homo sapiens) (UniProt P10415)
In words: LTEA_HepaRG_BCL2: Life Technologies and Expression Analysis (LTEA) Assay for Bcl-2 gene using HepaRG (AID 2283475). In a few lines: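 Plated human HepaRG cells are exposed to test chemicals for 48 h across eight concentrations from 100 uM downward in half-log steps (0.5% DMSO). BCL2 expression is then measured by qRT-PCR with housekeeping normalisation and fitted bidirectionally against vehicle.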

Read-out in assay [10]: Bcl-2 (BID) gene, BID (gene 637)
In words: LTEA_HepaRG_BID: Life Technologies and Expression Analysis (LTEA) Assay for Bcl-2 (BID) gene using HepaRG (AID 2283476). Summed up: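 Cells are plated, cultured 48 h, switched to serum-free induction medium, then dosed 48 h (100 uM top, half-log steps, 0.5% DMSO). RNA is isolated and BID expression read by qRT-PCR.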

Read-out in assay [11]: Caspase-3 (Homo sapiens) (UniProt P42574)
In words: LTEA_HepaRG_CASP3: Life Technologies and Expression Analysis (LTEA) Assay for cysteine-aspartic acid protease (CASP3) using HepaRG (AID 2283477). Summed up: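 In HepaRG liver cells dosed for 48 h at up to 100 uM (eight-point, duplicate), CASP3 expression changes are scored by qRT-PCR. Activity is fitted in both directions with 0.5% DMSO as baseline.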

Read-out in assay [12]: Cytochrome P450 (CYP1A2), CYP1A2 (gene 1544)
Put plainly: LTEA_HepaRG_CYP1A2: Life Technologies and Expression Analysis (LTEA) Assay for Cytochrome P450 (CYP1A2) using HepaRG (AID 2283479).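 For AC50: TaqMan qRT-PCR transcript level normalized to ACTB GAPDH and POLR2A.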 In a few lines:
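Assesses CYP1A2 mRNA in human HepaRG liver cells after 48 h chemical exposure at up to 100 uM. Values come from qRT-PCR with bidirectional curve fitting relative to DMSO.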

Read-out in assay [13]: cysteine-aspartic acid protease (CASP8), CASP8 (gene 841)
Put plainly: LTEA_HepaRG_CASP8: Life Technologies and Expression Analysis (LTEA) Assay for cysteine-aspartic acid protease (CASP8) using HepaRG (AID 2283480). In a few lines: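 qRT-PCR readout of CASP8 mRNA, normalized to three housekeeping genes, after 48 h chemical exposure of HepaRG cells; 8-point half-log series, top 100 uM, 0.5% DMSO vehicle. Bidirectional curve fitting against DMSO baseline.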

Read-out in assay [14]: Cytochrome P450 (CYP2B6), CYP2B6 (gene 1555)
In words: LTEA_HepaRG_CYP2B6: Life Technologies and Expression Analysis (LTEA) Assay for Cytochrome P450 (CYP2B6) using HepaRG (AID 2283481). In a few lines: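 Using 48 h treatment of HepaRG cells in serum-free induction medium, concentrations spanned half-log steps from 100 uM in 0.5% DMSO vehicle. CYP2B6 mRNA induction or loss is scored by qRT-PCR against DMSO.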

Read-out in assay [15]: Cytochrome P450 2C19 (Homo sapiens) (UniProt P33261)
Put plainly: LTEA_HepaRG_CYP2C19: Life Technologies and Expression Analysis (LTEA) Assay for CYP2C19 using HepaRG (AID 2283482). In a few lines: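 Human HepaRG liver cells received test chemicals for 48 h (highest 100 uM, half-log dilutions in 0.5% DMSO). CYP2C19 mRNA induction or loss is read by multiplexed qRT-PCR and fitted in both directions versus vehicle.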

Read-out in assay [16]: CYP2C8 (gene 1558)
In words: LTEA_HepaRG_CYP2C8: Life Technologies and Expression Analysis (LTEA) Assay for CYP2C8 using HepaRG (AID 2283483). Summed up: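 HepaRG (human liver line), 48 h chemical exposure, 8-pt half-log series from 100 uM, 0.5% DMSO vehicle. Readout: CYP2C8 transcript by qRT-PCR, housekeeping-normalized. Bidirectional fit vs DMSO baseline.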

Read-out in assay [17]: Alpha-fetoprotein (AFP) gene, AFP (gene 174)
In words: LTEA_HepaRG_AFP: Life Technologies and Expression Analysis (LTEA) Assay for Alpha-fetoprotein (AFP) gene using HepaRG (AID 2283472).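 For AC50: AFP transcript by TaqMan qRT-PCR normalized to ACTB GAPDH and POLR2A.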 Summed up: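 Chemicals were tested on differentiated HepaRG cells for 48 hours at eight concentrations up to 100 uM, with 0.5% DMSO as vehicle. AFP expression was then quantified by qRT-PCR and analyzed for gain or loss relative to DMSO.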

Read-out in assay [18]: Cytochrome P450 (CYP24A1), CYP24A1 (gene 1591)
In words: LTEA_HepaRG_CYP24A1: Life Technologies and Expression Analysis (LTEA) Assay for Cytochrome P450 (CYP24A1) using HepaRG (AID 2283478). Summed up:
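Human liver HepaRG cultures receive each chemical for 48 h across an eight-point half-log series topping at 100 uM in 0.5% DMSO. Induction or suppression of CYP24A1 mRNA is scored relative to vehicle after housekeeping-gene normalization.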

Active and inactive are the calls of the source. Rule for the calls: active = hit-call score of the fitted dose curve at least 0.9, where 1 is the maximum; inactive = score below 0.9.

Caspase-3 (Homo sapiens), sequence (P42574 whole entry, looked up): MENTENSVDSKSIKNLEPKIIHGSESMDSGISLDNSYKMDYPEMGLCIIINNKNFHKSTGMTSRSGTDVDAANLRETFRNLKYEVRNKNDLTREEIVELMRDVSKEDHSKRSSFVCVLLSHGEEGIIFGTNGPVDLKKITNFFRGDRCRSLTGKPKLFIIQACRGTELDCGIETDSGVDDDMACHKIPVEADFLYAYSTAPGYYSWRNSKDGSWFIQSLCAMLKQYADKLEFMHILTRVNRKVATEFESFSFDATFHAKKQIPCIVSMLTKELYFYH
Broad substrate specificity ATP-binding cassette transporter ABCG2 (Homo sapiens), sequence (Q9UNQ0 whole entry, looked up): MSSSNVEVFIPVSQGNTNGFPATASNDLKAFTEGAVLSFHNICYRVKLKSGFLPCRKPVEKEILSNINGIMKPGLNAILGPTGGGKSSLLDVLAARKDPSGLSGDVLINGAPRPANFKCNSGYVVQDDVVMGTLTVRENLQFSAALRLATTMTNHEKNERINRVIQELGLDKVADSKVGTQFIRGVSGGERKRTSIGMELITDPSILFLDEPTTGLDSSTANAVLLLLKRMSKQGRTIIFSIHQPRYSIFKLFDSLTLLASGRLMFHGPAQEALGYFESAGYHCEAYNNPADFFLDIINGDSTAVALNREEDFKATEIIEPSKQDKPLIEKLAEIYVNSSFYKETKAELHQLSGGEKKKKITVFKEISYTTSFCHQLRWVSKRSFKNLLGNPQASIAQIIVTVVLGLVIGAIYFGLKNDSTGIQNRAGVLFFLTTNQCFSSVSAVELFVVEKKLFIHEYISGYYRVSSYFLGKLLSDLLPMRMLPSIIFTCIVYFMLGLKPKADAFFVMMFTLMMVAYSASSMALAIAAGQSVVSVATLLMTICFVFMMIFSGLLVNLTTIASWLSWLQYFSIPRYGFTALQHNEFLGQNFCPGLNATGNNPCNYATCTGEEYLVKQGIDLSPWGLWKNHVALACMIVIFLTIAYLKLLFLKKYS
Cytochrome P450 2C19 (Homo sapiens), sequence (P33261 whole entry, looked up): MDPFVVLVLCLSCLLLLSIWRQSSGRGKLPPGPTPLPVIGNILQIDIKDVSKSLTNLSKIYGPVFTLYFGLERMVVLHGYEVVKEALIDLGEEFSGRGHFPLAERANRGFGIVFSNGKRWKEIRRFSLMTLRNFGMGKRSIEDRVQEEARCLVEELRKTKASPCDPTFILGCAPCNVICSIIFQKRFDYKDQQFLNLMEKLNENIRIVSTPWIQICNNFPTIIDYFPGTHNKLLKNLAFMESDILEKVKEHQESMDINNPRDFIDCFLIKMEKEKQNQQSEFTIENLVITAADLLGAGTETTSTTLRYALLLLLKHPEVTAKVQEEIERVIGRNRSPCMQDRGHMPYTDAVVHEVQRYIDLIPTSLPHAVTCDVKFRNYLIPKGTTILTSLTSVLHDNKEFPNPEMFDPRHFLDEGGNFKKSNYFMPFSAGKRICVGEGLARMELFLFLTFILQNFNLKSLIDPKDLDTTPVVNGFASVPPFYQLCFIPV
Apoptosis regulator Bcl-2 (Homo sapiens), sequence (P10415 whole entry, looked up): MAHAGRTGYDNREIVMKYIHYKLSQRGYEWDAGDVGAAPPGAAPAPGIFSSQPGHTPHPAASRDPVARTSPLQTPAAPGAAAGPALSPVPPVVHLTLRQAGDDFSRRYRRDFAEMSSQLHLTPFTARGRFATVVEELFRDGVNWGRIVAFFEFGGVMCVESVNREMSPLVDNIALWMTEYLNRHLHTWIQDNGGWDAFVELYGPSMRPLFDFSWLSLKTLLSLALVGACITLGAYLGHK

Turning to `Oc1ccc(C(c2ccc(O)cc2)C(Cl)(Cl)Cl)cc1`, the AC50 in assay [1] is 83.1 µM (active); in assay [2], 75.4 µM (active); in assay [3], 85.5 µM (active); in [6], 75.9 µM (active); in [8] it was 79.7 µM (active); in assay [10], 84.8 µM (active). Besides, the half-maximal activity concentration (AC50) in assay [11] is 86.2 µM (active); in assay [13] it was 88.4 µM (active); in assay [14] it was 81.1 µM (active); in [15], 78.4 µM (active); in [16] it was 93.2 µM (active). Moreover, the outcome in assay [4], in [5], in [7], in assay [9] and in [12] was inactive.

Take `c1ccc2[nH]c(-c3cscn3)nc2c1`: the result in assay [1], in assay [3], in assay [4], in assay [5], in assay [6] and in assay [7] was inactive. The outcome in assay [8], in assay [9], in assay [10], in [11], in [13] and in assay [16] was inactive. Further, the AC50 is 9.92 µM (active) in assay [2], 23.6 µM (active) in assay [12], 16.5 µM (active) in assay [14] and 28.6 µM (active) in [15].

`CN(C)C(=O)Nc1ccc(Cl)c(Cl)c1`: the call in assay [1], in [3], in assay [4], in [5], in assay [6] and in [7] was inactive. The molecule was classed as inactive in [8], in assay [9], in [10], in assay [11], in assay [13] and in assay [16]. The AC50 in assay [2] was 36.4 µM (active); in assay [12] it was 30 µM (active); in [14], 10.9 µM (active); in [15], 28.7 µM (active).

As for `CCOC(=O)COc1cc(-n2ncc(C(F)(F)F)c(C)c2=O)c(F)cc1Cl`, the call in assay [1], in assay [2], in assay [3], in [4], in [5] and in [6] was inactive. Further, the molecule was classed as inactive in [7], in assay [8], in [9], in assay [10], in [11] and in assay [12]. Moreover, the molecule was called inactive in assay [13] and in assay [15]. Further, the half-maximal activity concentration (AC50) in [14] was 50 µM (active).

On to `C#CCOC(=O)[C@@H](C)Oc1ccc(Oc2ncc(Cl)cc2F)cc1`, for which the result in assay [1], in assay [2], in assay [3], in assay [4], in assay [5] and in [6] was inactive. Besides, the outcome in assay [17], in assay [7], in assay [8], in assay [9], in assay [10] and in assay [11] was inactive. Also, the molecule was called inactive in assay [18], in assay [12], in [13], in assay [14] and in [15].

Regarding `S=C([S-])NCCNC(=S)[S-].[Mn+2]`, the half-maximal activity concentration (AC50) in assay [1] was 2.87 µM (active); in assay [3], 2.64 µM (active); in [6] it was 0.628 µM (active); in [17], 3.16 µM (active); in assay [8], 3.64 µM (active); in assay [11], 0.594 µM (active). The AC50 in [12] was 0.654 µM (active); in [13], 3.99 µM (active); in assay [14] it was 2.35 µM (active); in [15] it was 4.61 µM (active); in [16], 2.31 µM (active). Moreover, the result in [2], in [4], in assay [5], in assay [7], in [9] and in [10] was inactive.
